About 3,700 (7%) of roughly 53,000 sequences were called active. Only a selection was taken, and actives are over-represented in it overall. Values without a mark were called inactive.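 The calls were made as follows: active = gene knockdowns whose robust z-score for IL-1 alpha signal is at least 2 or at most -2, so actives lie on both sides; inactive = the rest.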

The values that follow come from PubChem BioAssay AID1508600 (Functional Genomics Laboratory (NCATS/FGL), 2020).

The assay in a line: Components of the Cytosolic LPS Sensing Pathway: Gene Identification via Genome-wide siRNA Screen.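 Also: robust z of the log signal after scaling to non-targeting control siRNA wells of the plate.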 The conditions noted are these: RAW264.7 macrophages, IL-1a HTRF, actives lie on both sides, screened at 100 nM (by protocol), cells primed 5 h with Pam3CSK4 first. The method in brief:
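Read-out: IL-1a HTRF on supernatant, divided by plate negative-control median ×100, log-transformed and converted to robust z-score. Cells were RAW264.7 given 100 nM siRNA, Pam3CSK4-primed 5 hours, then LipidA-transfected 24 hour.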
With GCUUUUUAUCCGUGUCGAUTT against 4930474N05Rik, the z-score is 0.501.
With CGGUAUUUGUCUGUAUCCUTT against Npc2, the z-score is -1.71.
With CCUAGAGAGACAUAUUGUUTT against Vstm4 the figure was -0.206.
AUGUGGCAAAACCUUUGCATT against Zfp960: the z-score was 0.615.
With GGAGUUGUUGUGCUUUUAATT against Tmem45a the figure was 3.02 (active); with GCACAACUUAUGACUGAAATT against Emc4, 1.66.
With GGAAAAUUCAUCCUUAGUATT against Wdr61 the figure was -0.086; with GCAUUGUCAUGAUACAACATT against Fem1b, 0.793.
With CGGUGCUUGCUUCUAUGUGTT against Olfr642, the z-score is 0.201.
With GGCCAGCUCUCUUUUGCUATT against Cflar the figure was 2.5 (active).
With GGAAAUUGUUGUUUCCCGUTT against Sf3b3 the figure was -1.45.
In the case of GCGAGUUUUUGGAUGGUAGTT against Slc4a3, the z-score was 0.243.
On to GGGAUACCCGGCGUAAUCUTT against Col4a2, for which the z-score is 1.31.
With GAUCUUAGCUGUGUGUGUGTT against Pf4 the figure was -2.57 (active).
With GGCUCCUGUAAUGCUAACUTT against Zfp715, the z-score is -0.191.
Turning to GGGUGAAUUUCCACCUUAUTT against Sgce, the z-score is -0.521.
Regarding GGCACAAGAUUAUUUAAGUTT against Tmem68, the z-score was 0.362.
With CUAUCAAGGGCAGUCAACUTT against Olfr1208 the figure was -2.38 (active).
With GCAGACAUUGCACAAACCCTT against Ankrd10 the figure was 0.355; with GGAUACAGUUAAGAGAUAUTT against Xpr1, -1.34; with GGGUGCAUAUGUUUGAAGCTT against Copb2, -2.5 (active).
With CCCAUAUGAGCUGAAAGCUTT against Il1b the figure was -0.878.
For GGGCUGAAGUGAAACCAGATT against D930048N14Rik, the z-score was 0.415.
With GGAAGAUGGGCAAGAUGAUTT against Sash3 the figure was -0.183.
With GCAAGUCCAUUCUUUUUCATT against Tmprss11g the figure was -0.643; with GGUUUCUUUGCCUACCCAGTT against Prrc2b, -1.13; with CCCAGAGCAUGCCAUCAACTT against Orm3, -0.38.
With GGUAGUCAUACAGAUAUGUTT against Hey2 the figure was 0.973; with GCAUAGUUGGAACCGUAUUTT against Tdpoz3, 2.25 (active).
For GGAGGAGAGAACAAAAUGUTT against Itgb1bp2, the z-score is 0.839.
Consider GCAAUGUGUGGUAAGUAAATT against Zfp738, for which the z-score was -0.757.
Consider GGCACGAUGGUUCAUCCUUTT against Plek2, for which the z-score was -2.01 (active).
With CCUACUCGUGUCGUGAUAATT against Rxrb the figure was -0.841; with GGUGUGUGAAAUCACUCACTT against Oxnad1, 0.303; with GGAUUUCUACCAGCUCGUGTT against Pop5, 1.62.
With GCCUUUCCACCGAUGAAAUTT against Dpyd the figure was -0.473.
With “GGAGUAGUAGCUGAAUUUGTT against Abcc3” the figure was 0.317; with GCGACUUCAGAUUUCAUUATT against Srsf2, -0.439; with “GGAAAACACAGCUACGGAATT against Ak5”, 2.21 (active).
As for GCUGAAGACACUCUGUGAATT against Ehbp1l1, the z-score was -1.7.
With GCAUGGGCAUAACCGAAAGTT against Rex2 the figure was -0.332; with GGAUUCUGAACACUUUUUCTT against Pot1a, -2.02 (active); with GCCGGAAGAUAAGGCUCAUTT against Gap43, -2.2 (active).
With GGCAAGAAAGAAAGGCCAATT against Rps23 the figure was 0.00872; with GCUUACCAAAAGGAUAUCCTT against Zfand2b, -1.94; with GGCACACACUCCCUGACAATT against Cst3, -0.863.
With GGCCGCAUACUGAUGAAAGTT against Scgn the figure was -0.395.
Consider GGCAGAUGGUAUCAGCUGUTT against Cd248, for which the z-score was -1.11.
With CGAGGACUCAAUAGUAGCCTT against Proser3 the figure was -0.678; with GGCUCCAGUAAUUGAUAAATT against Sycp3, -0.0955; with GGUGUGAGAUCGAAUCAGATT against Arhgef18, 0.503.
With GGAGGUGAAGCUUCGAAUGTT against Slc25a10 the figure was 0.052; with GCUGUUGCUGGCUAUUCUGTT against Eef2kmt, -2.3 (active); with CCUAAGUACUGUAAGAAUATT against Mycn, 0.506.
With GCUUGGAUUGAGCUUUACATT against Pid1 the figure was 3.53 (active).
For GCCGCACCGAAAGUGAAAUTT against Copz2, the z-score is -0.391.
With GCGCAAUAAUCAGACGGUUTT against Zhx2 the figure was -0.624; with GCAAUGUGCACGAUGAUGATT against Pik3cg, -0.79.
With CGGACACACAGUUGAUCCGTT against Cct6b the figure was -2.15 (active); with GGCUUCAUUUACUGUAACGTT against Flrt3, -0.12.
With GGAACAAUGGGUUCAUUUUTT against Ifi203 the figure was 0.136.
As for GUACUAGUGGUGACUGCAUTT against Olfr462, the z-score was -0.0789.
GGAGCUCCUACCAAGACUUTT against Klhl38: the z-score is 1.07.
With GGUUAUACGCUUAGAUUUATT against Irx5 the figure was 1.77.
With GGCGUAUUCUGGUAUCCAGTT against Celf1 the figure was 2.08 (active); with GGAAUCCUUUCCUAAAUUGTT against Lin9, 0.745.
As for GGGUGACCUUUCCAGAUGATT against Cldn13, the z-score was -0.846.
Regarding GGCUGUGCAAGAUGUUCUATT against Gpr27, the z-score is 3.29 (active).
With GCGUGGAUUACAUUUCUCUTT against Depdc1a the figure was 0.392.
As for GGUGGAGUUCGUGUUGAGCTT against Slc6a11, the z-score is -0.527.
Turning to CCAGCUAAAAAGAUGGUAGTT against Rreb1, the z-score is 0.319.
With CCACCAUUUACUGAGUUUATT against Scn2b the figure was -0.324; with GGACUUGCCUUGAUCGCUATT against Mars2, 0.853; with AGUGAACAUCGAUCGCAUGTT against Gng8, 0.937.
With GCCUUGGAUAAACCAGACGTT against Mfsd4a the figure was -2.38 (active); with GGCAGUAGUGAACAGAGACTT against Krt222, -0.199; with GGACAUAAUCAAAGACAUCTT against Ddc, 1.15.
Turning to GGACUGGUCAGAGAUGGAUTT against Pced1a, the z-score is 5.33 (active).
Consider GUAAGCAGCAACAGAGGCUTT against Cd70, for which the z-score was -0.558.
With GCUCCAAAAGUCAAGACCGTT against Safb2 the figure was -0.482.
For the sequence GCGUGCUUAUGAACAUAGUTT against Spen, the z-score was 2.02 (active).
With CGUGGUUGUACAUAUUUGUTT against Trip10 the figure was 0.39; with CGAAUGAGAUUUUCACUCUTT against Tek, 1.07.
With GGCUGGUAUCUUUCAGAGUTT against Cox6c the figure was 2.2 (active).
With GGUGCUGGCAACCUUUUGUTT against Masp1 the figure was 0.16; with GGUUAGUAGUCUUCUUAUCTT against Olfr1173, 0.291; with GGCACUUCUUUCCAAGACGTT against Gbp7, -0.373.
Take GCUGGAGGACUCAUGUUCATT against Dimt1: the z-score is -0.0153.
With CCAUGCUGAUUGCUCCGACTT against Cass4 the figure was 1.46.
With GGAGGCCUUGUACUUACACTT against Rspo1 the figure was 1.26; with GGAAAGUUCUAAUGUUCAUTT against Sumo1, 1.55; with GGAUGAAUAUGGUGUUUCUTT against Rnf138, -2.23 (active).
For the sequence CGGAAGAUGUUAAAACUAUTT against Slc44a3, the z-score is -1.33.
With GGCUGCACAAAACGAGAUCTT against Tcirg1 the figure was -0.0738.
With CCGAGAACUACCUGUGUAATT against Unc119b the figure was 0.266; with GGCAGUAAUAGGAGACCAUTT against Ces1d, 2.76 (active).
With GGUGUCCAACAAGCUCAAGTT against F8a the figure was -0.337; with GCAUGUUUUGGUGUAUAGUTT against Arl4a, -1.81; with GGAAGAAAUACUACAGCCATT against Ptpn12, -0.733.
GCGAGUUUAAUGUUUAUGCTT against Pdgfra: the z-score is -1.29.
Turning to CCAUAUACCCUCGAUGCCATT against Abhd16b, the z-score is -2.76 (active).
With GGAAACUUUUACUUCACAGTT against P3h1 the figure was -0.322.
With GGUACAGUUACGGUCAAAUTT against Zfp952 the figure was 0.739; with GCAGAAGUGCUAUUCUUGUTT against Cnbp, 0.108; with CCUGUUAAUGACACCCACGTT against Slc37a2, -0.886.
With GGAUUGAGUGACGACUGACTT against Nova2, the z-score was 2.25 (active).
With GGGCAUAUGAGAUUUAUUATT against Trappc2 the figure was -0.423.
